Test [1] can be described thus: Quantitative High-Throughput drug screen in 47 multiple myeloma cell lines against the NCATS MIPE library collection: KMS11_JCRBsus cell viability assay (AID 1919873). Also: nearly all actives have a fitted effect of over 50% in size. The method, boiled down: (§1)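 Plated at 500 cells per well, myeloma lines received MIPE 4.0 compounds by pin tool. Following 48 h culture at 37 °C, CellTiter-Glo luminescence gave viability relative to DMSO and media-only controls.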

The nature of test [2]: Quantitative High-Throughput drug screen in 47 multiple myeloma cell lines against the NCATS MIPE library collection: KMS28BM_JCRB cell viability assay (AID 1919874). Also: nearly all actives have a fitted effect of over 35% in size. The method, boiled down:
as §1

Potency data for 50 compounds are collected here from PubChem BioAssay (NCATS).

The structures appear in SMILES notation. Inconclusive results are not listed. The source made the active and inactive calls. Calls follow the shape of the dose curve; as a rule, active = well fitted cell-killing curve with a large enough effect; inconclusive = small, poorly fitted or top-dose-only effect, or effect the other way; inactive = no such curve, though single readings can be large or run the other way.
Potency is read from the fitted curve at half-maximal effect.

`C[C@@]1(C(=O)Nc2ccc(F)nc2)CCCN1c1nc(Nc2cc(C3CC3)[nH]n2)c2cccn2n1`: the Potency in test [1] was 0.0296 µM (active); in test [2], 0.0372 µM (active).

On to `Nc1ncnc2c1ncn2[C@@H]1O[C@H](CO)[C@@H](O)[C@@H]1O`, for which the Potency is 5.26 µM (active) in test [1] and 0.935 µM (active) in test [2].

Regarding `CCC(=O)NCC[C@@H]1CCc2ccc3c(c21)CCO3`, the Potency result in test [1] and in test [2] was “inactive” throughout.

Take `CN(C)c1ccc(-c2nc3ncc(Cl)c(N4CCN(CC(=O)Nc5nccs5)CC4)c3[nH]2)cc1`: the values for the Potency in test [1] and in test [2] were 0.833 µM (active) and 2.35 µM (active), respectively.

Regarding `CN(C)CCN(Cc1ccc(Cl)cc1)c1ccccn1`, in test [1], the Potency result was “inactive”. The Potency in test [2] was 14.8 µM (active).

Regarding `CC1=C(C(=O)Nc2cc3cn[nH]c3cc2F)C(c2ccc(C(F)(F)F)cc2)CC(=O)N1` (stereo unspecified), the Potency result in test [1] and in test [2] was “inactive” in each case.

On to `CC(C)c1onc(-c2c(Cl)cccc2Cl)c1COc1ccc(C=Cc2cccc(C(=O)O)c2)c(Cl)c1`, for which the Potency result in test [1] and in test [2] was “inactive” throughout.

`CC1(C)CC(=O)c2c(C(F)(F)F)nn(-c3ccc(C(N)=O)c(NC4CCC(O)CC4)c3)c2C1` (stereo unspecified): the Potency is 0.0118 µM (active) in test [1] and 0.0372 µM (active) in test [2].

`C[C@H]1[C@H](O)O[C@@H]2O[C@@]3(C)CC[C@@H]4[C@H](C)CC[C@@H]1[C@@]24OO3`: the Potency in test [1] is 1.66 µM (active); in test [2], 13.2 µM (active).

Regarding `NC[C@H]1O[C@H](O[C@@H]2[C@@H](O)[C@@H](O[C@H]3O[C@H](CO)[C@@H](O)[C@H](N)[C@@H]3O)[C@H](N)C[C@@H]2N)[C@H](O)[C@@H](O)[C@H]1O`, the Potency entry in test [1] and in test [2] was “inactive” throughout.

Turning to `O=C1C(CCC(O)c2ccc(F)cc2)C(c2ccc(O)cc2)N1c1ccc(F)cc1` (stereo unspecified), the Potency entry in test [1] and in test [2] was “inactive” each time.

Consider `Cn1c(=O)c(-c2c(Cl)cccc2Cl)cc2cnc(Nc3cccc(C(=O)O)c3)nc21`, for which the Potency result in test [1] and in test [2] was “inactive” throughout.

Take `COc1cccc(OC)c1-c1cc(C(=O)NC2(C(=O)O)C3CC4CC(C3)CC2C4)nn1-c1ccnc2cc(Cl)ccc12` (stereo unspecified): the Potency result in test [1] and in test [2] was “inactive” each time.

For the compound `O=C1NC(=O)C(c2cnc3ccccn23)=C1c1cn2c3c(cccc13)CN(C(=O)N1CCOCC1)CC2`, the Potency in test [1] is 0.0935 µM (active). Moreover, in test [2], the Potency result is “inactive”.

Regarding `C=C[C@@H]1CN2CCC1C[C@@H]2C(O)c1ccnc2ccc(OC)cc12` (stereo partly specified), the Potency result in test [1] and in test [2] was “inactive” throughout.

With `CCN1C[C@H](C)n2c(c(O)c3c(=O)n(Cc4ccc(F)c(Cl)c4)nc(C(=O)NC)c32)C1=O`, the Potency entry in test [1] is “inactive”. In test [2], the Potency is 13.2 µM (active).

Regarding `CCN(CCO)CCCOc1ccc2c(Nc3cc(CC(=O)Nc4cccc(F)c4)[nH]n3)ncnc2c1`, the Potency entry in test [1] was “inactive”. Besides, in test [2], the Potency is 0.0372 µM (active).

On to `Cc1ccc(NC(=O)c2ccc(CN3CCN(C)CC3)cc2)cc1Nc1nc(-c2cccnc2)cs1`, for which the Potency in test [1] was 10.5 µM (active); in test [2] it was 20.9 µM (active).

Take `Cc1ccc2c(=O)c3cccc(CC(=O)O)c3oc2c1C`: the Potency entry in test [1] and in test [2] was “inactive” throughout.

Take `COc1ccc2c(c1)CC[C@H]1[C@@H]2CC[C@]2(C)[C@@H](NCCCCCCN3C(=O)C=CC3=O)CC[C@H]12`: the Potency result in test [1] and in test [2] was “inactive” each time.

For `CC(C)C[C@@H](C(=O)N[C@H](C(=O)OC1CCCC1)c1ccccc1)[C@H](O)C(=O)NO`, the Potency in test [1] is 18.7 µM (active); in test [2] it was 20.9 µM (active).

With `CCN1CCC(n2cc(CNc3cc(Cl)c4ncc(C#N)c(Nc5ccc(F)c(Cl)c5)c4c3)nn2)CC1`, the Potency in test [1] and in test [2] was 20.9 µM (active) each time.

Take `CCC(=C(c1ccc(O)cc1)c1ccc(OCCNC)cc1)c1ccccc1`: the Potency in test [1] is 8.33 µM (active); in test [2], 23.5 µM (active).

For `CN1CC(=O)N2C(Cc3c([nH]c4ccccc34)[C@H]2c2ccc3c(c2)OCO3)C1=O` (stereo partly specified), the Potency entry in test [1] and in test [2] was “inactive” throughout.

On to `CNc1nc(Nc2ccc(C(=O)N3CCOCC3)cc2OC)ncc1Cl`, for which the Potency entry in test [1] and in test [2] was “inactive” in each case.

Regarding `CC(C)(OCc1nn(Cc2ccccc2)c2ccccc12)C(=O)O`, the Potency entry in test [1] and in test [2] was “inactive” each time.

As for `COc1cc2nccc(Oc3ccc(NC(=O)Nc4ccc(F)cc4F)c(F)c3)c2cc1OC`, the Potency in test [1] was 2.09 µM (active); in test [2], 1.05 µM (active).

Turning to `CC[C@H](C)n1cc(C)c2c(C(=O)NCc3c(C)cc(C)[nH]c3=O)cc(-c3ccc(N4CCNCC4)nc3)cc21`, the Potency in test [1] and in test [2] was 23.5 µM (active) in each case.

For the compound `CCC(=C(CC)c1ccc(O)cc1)c1ccc(O)cc1`, the Potency in test [1] was 14.8 µM (active); in test [2], 16.6 µM (active).

`COC(=O)Nc1ccc(-c2nc(N3CCOCC3)c3cnn(C4CCN(C(=O)OC)CC4)c3n2)cc1`: the Potency in test [1] was 0.166 µM (active); in test [2], 0.59 µM (active).

Turning to `CC(=O)O[C@]1(C(C)=O)CC[C@H]2[C@@H]3C=C(Cl)C4=CC(=O)[C@@H]5C[C@H]5[C@]4(C)[C@@H]3CC[C@@]21C`, the Potency entry in test [1] and in test [2] was “inactive” throughout.

In the case of `CCCCCCOC(=O)N=C(N)c1ccc(NCc2nc3cc(C(=O)N(CCC(=O)OCC)c4ccccn4)ccc3n2C)cc1`, the Potency in test [1] is 18.7 µM (active); in test [2], 23.5 µM (active).

In the case of `Cc1[nH]c(C=C2C(=O)Nc3ccc(S(=O)(=O)N(C)c4cccc(Cl)c4)cc32)c(C)c1C(=O)N1CCN(C)CC1`, the Potency in test [1] was 11.8 µM (active); in test [2] it was 16.6 µM (active).

`Cc1cnc(CNC(=O)c2c(=O)c3ccc(N4CCCN(C)CC4)nc3n3c2sc2ccccc23)cn1`: the Potency result in test [1] and in test [2] was “inactive” each time.

On to `CCCCC(F)(F)[C@@]1(O)CC[C@H]2[C@H](CC(=O)[C@@H]2CCCCCCC(=O)O)O1`, for which the Potency result in test [1] and in test [2] was “inactive” each time.

Turning to `COc1cc2nc(-c3cc(F)ccc3O)nc(N[C@@H]3CNC[C@@H]3C(C)(C)O)c2cc1OC`, the figures for the Potency in test [1] and in test [2] were 5.26 µM (active) and 4.18 µM (active), respectively.

As to `O=C1Nc2ccc(I)cc2C1=Cc1cc(Br)c(O)c(Br)c1`, in test [1], the Potency is 18.7 µM (active). Moreover, the Potency result in test [2] was “inactive”.

`CS(=O)(=O)c1ccc(C2=C(c3ccccc3)C(=O)OC2)cc1`: the Potency entry in test [1] and in test [2] was “inactive” each time.

For the compound `O=C(NC[C@H](O)CO)c1ccncc1Nc1ccc(I)cc1F`, the Potency in test [1] is 2.64 µM (active). In addition, the Potency entry in test [2] was “inactive”.

Take `COc1cc2c(cc1OC)[C@@H]1Cc3ccc(OC)c(OC)c3CN1CC2`: the Potency in test [1] is 7.43 µM (active); in test [2], 8.33 µM (active).

As for `CC1CCN(c2cc(N3CCN(C)CC3)ccc2NC(=O)c2cc(C#N)c[nH]2)CC1`, the Potency result in test [1] and in test [2] was “inactive” in each case.

In the case of `COc1cc2c(cc1Cc1cccc(Cl)c1F)c(=O)c(C(=O)O)cn2[C@H](CO)C(C)C`, the Potency in test [1] was 2.96 µM (active); in test [2], 23.5 µM (active).

For `CCOC(=O)[C@@H](N)CCC(=O)N[C@@H](CSCc1ccccc1)C(=O)N[C@@H](C(=O)OCC)c1ccccc1`, the Potency entry in test [1] and in test [2] was “inactive” each time.

Turning to `CN1CCN2c3ncccc3Cc3ccccc3C2C1` (stereo unspecified), the Potency entry in test [1] and in test [2] was “inactive” each time.

In the case of `CN(C)c1nc(Cc2ccc(NC(=O)c3ccc(C(F)(F)F)cc3)cc2)nc(N(C)C)c1CC(=O)O`, the Potency result in test [1] and in test [2] was “inactive” in each case.

On to `CNC1[C@H](O)C(O[C@@H]2C(O)C(O[C@H]3O[C@H]([C@@H](C)NC)CC[C@H]3N)[C@@H](N)C[C@H]2N)OC[C@]1(C)O` (stereo partly specified), for which, in test [2], the Potency entry was “inactive”.

As for `CN(C)CCOc1ccc(-c2nc(-c3ccc4c(c3)CCC4=NO)c(-c3ccncc3)[nH]2)cc1`, the Potency in test [2] is 9.35 µM (active).

As for `CC(=O)NCCC(=O)N[C@@H](CCC(N)=O)C(=O)N[C@@H](CO)C(=O)N[C@@H](CCC(N)=O)C(=O)N[C@@H](CCC(N)=O)C(=O)N[C@H](C(=O)N[C@@H](Cc1ccccc1)C(=O)N[C@]1(C)CCCCCCC=CCCC[C@@](C)(C(=O)N[C@@H](CCC(N)=O)C(=O)N[C@@H](CC(N)=O)C(N)=O)NC(=O)[C@H](CC(C)C)NC(=O)[C@H](CC(C)C)NC(=O)[C@@H](CCCNC(=N)N)NC(=O)[C@H](Cc2c[nH]c3ccccc23)NC(=O)[C@H](CC(C)C)NC(=O)[C@H](CC(N)=O)NC1=O)[C@H](C)O`, the Potency entry in test [2] is “inactive”.

Turning to `OC1CCC(Nc2ncc3nc(Nc4c(F)cc(F)cc4F)n([C@@H]4CCOC4)c3n2)CC1` (stereo partly specified), in test [2], the Potency result was “inactive”.

As to `C[C@@H]1CC=CC=CC=CC=C[C@@H](O[C@@H]2O[C@H](C)[C@@H](O)[C@H](N)[C@H]2O)C[C@@H]2O[C@](O)(C[C@@H](O)C[C@@H]3O[C@@H]3C=CC(=O)O1)C[C@H](O)[C@@H]2C(=O)O`, the Potency in test [1] is 16.6 µM (active); in test [2], 20.9 µM (active).
